Experimental data: PubChem BioAssay AID1159580 (chemical genetic matrix, 2015)
Among all 5,500 compounds or so, about 2,000 (36%) were called active. About 18% were inconclusive and are not listed. No stated cut-off is given here; in the data, active means normalized growth mostly below about 0.91 (no sharp cut-off); inconclusive means no clear call, values can overlap the other calls; inactive means mostly above about 0.92. The list shows a part of the results.

Assay: chemical genetic growth profiling, strain panel (AID 1159580);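 further: tested at 20 µM; growth read once vehicle control cultures reached saturation at 30 °C; 1 = growth at the plate median or of vehicle wells; lower values mean less growth of the strain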
Details: S. cerevisiae deletion strains, growth OD

Measured: normalized growth

COc1cc2ccc(=O)oc2c(OC)c1OC
inactive: locus YAL021C, strain ccr4, active compounds read low 1 | locus YAL026C, strain drs2, active compounds read low 0.983 | locus YAL030W, strain snc1, active compounds read low 0.98 | locus YBL061C, strain skt5, active compounds read low 0.997 | locus YBR009C, strain hhf1, active compounds read low 0.998 | locus YBR021W, strain FUR4, active compounds read low 0.97 | locus YBR023C, strain chs3, active compounds read low 0.995 | locus YBR171W, strain sec66, active compounds read low 0.974 | locus YBR229C, strain ROT2, active compounds read low 1.02 | locus YBR231C, strain swc5, active compounds read low 1.02 | locus YBR279W, strain paf1, active compounds read low 0.991 | locus YCL011C, strain gbp2, active compounds read low 0.977 | locus YCL016C, strain dcc1, active compounds read low 0.971 | locus YCL029C, strain bik1, active compounds read low 1.03 | locus YCL069W, strain vba3, active compounds read low 0.975 | locus YCR088W, strain abp1, active compounds read low 0.98 | locus YDL005C, strain med2, active compounds read low 0.977 | locus YDL035C, strain GPR1, active compounds read low 1.04 | locus YDL040C, strain nat1, active compounds read low 0.978 | locus YDL074C, strain BRE1, active compounds read low 1.03 | locus YDL101C, strain DUN1, active compounds read low 1.02 | locus YDL134C, strain PPH21, active compounds read low 1.02 | locus YDL185W, strain tfp1, active compounds read low 1.03 | locus YDL192W, strain arf1, active compounds read low 1.01 | locus YDR001C, strain nth1, active compounds read low 1 | locus YDR069C, strain doa4, active compounds read low 0.99 | locus YDR101C, strain arx1, active compounds read low 1 | locus YDR137W, strain rgp1, active compounds read low 0.997 | locus YDR159W, strain sac3, active compounds read low 1.04 | locus YDR162C, strain NBP2, active compounds read low 1.05 | locus YDR195W, strain ref2 0.984 | locus YDR297W, strain sur2, active compounds read low 0.997 | locus YDR318W, strain mcm21, active compounds read low 1.03 | locus YDR334W, strain swr1, active compounds read low 0.98 | locus YDR335W, strain msn5, active compounds read low 0.973 | locus YDR388W, active compounds read low 1.02 | locus YDR392W, strain spt3, active compounds read low 1 | locus YDR502C, strain sam2, active compounds read low 1.02 | locus YEL003W, strain gim4, active compounds read low 0.968 | locus YEL037C, strain rad23, active compounds read low 0.987 | locus YEL061C, strain CIN8 (second series), active compounds read low 0.996 | locus YER015W, strain faa2, active compounds read low 0.995 | locus YER016W, strain bim1, active compounds read low 0.959 | locus YER110C, active compounds read low 1.01 | locus YER111C, strain swi4, active compounds read low 0.979 | locus YER155C, strain BEM2 (second series), active compounds read low 0.982 | locus YER155C, strain BEM2, active compounds read low 1 | locus YER167W, strain BCK2, active compounds read low 1.02 | locus YFR010W, strain ubp6, active compounds read low 1.01 | locus YGL078C, strain dbp3, active compounds read low 1.04 | locus YGL086W, strain mad1, active compounds read low 1 | locus YGL167C, strain pmr1, active compounds read low 0.983 | locus YGL173C, strain kem1, active compounds read low 0.956 | locus YGL227W, strain vid30, active compounds read low 0.976 | locus YGL240W, strain doc1, active compounds read low 0.985 | locus YGL248W, strain PDE1, active compounds read low 1.03 | locus YGL253W, strain hxk2, active compounds read low 0.992 | locus YGR135W, strain pre9, active compounds read low 1.04 | locus YGR229C, strain SMI1, active compounds read low 1.01 | locus YGR252W, strain gcn5, active compounds read low 1 | locus YHR013C, strain ard1, active compounds read low 0.953 | locus YHR027C, strain rpn1, active compounds read low 0.996 | locus YHR079C, strain IRE1 (second series), active compounds read low 1.01 | locus YHR094C, strain hxt1, active compounds read low 1.02 | locus YHR129C, strain ARP1, active compounds read low 1.01 | locus YHR142W, strain chs7, active compounds read low 0.951 | locus YHR200W, strain rpn10, active compounds read low 1.02 | locus YIL066C, strain RNR3, active compounds read low 1.03 | locus YIL073C, strain SPO22, active compounds read low 1.07 | locus YIL125W, strain kgd1, active compounds read low 1.01 | locus YIR030C, strain dcg1, active compounds read low 1.02 | locus YJL092W, strain hpr5, active compounds read low 0.967 | locus YJL095W, strain BCK1 (second series), active compounds read low 0.978 | locus YJL095W, strain BCK1, active compounds read low 1.02 | locus YJL115W, strain asf1, active compounds read low 0.987 | locus YJL129C, strain trk1, active compounds read low 0.961 | locus YJL134W, strain LCB3, active compounds read low 1.01 | locus YJL154C, strain vps35, active compounds read low 0.979 | locus YJL164C, strain tpk1, active compounds read low 0.991 | locus YJL166W, strain qcr8, active compounds read low 0.978 | locus YJL168C, strain set2, active compounds read low 1.02 | locus YJL187C, strain SWE1 (second series), active compounds read low 1.02 | locus YKL009W, strain mrt4, active compounds read low 1.07 | locus YKL068W, active compounds read low 0.996 | locus YKL085W, strain MDH1 (second series), active compounds read low 1.01 | locus YKL085W, strain MDH1, active compounds read low 1.01 | locus YKL160W, strain elf1, active compounds read low 0.965 | locus YKL190W, strain CNB1, active compounds read low 1.01 | locus YKR001C, strain vps1, active compounds read low 0.992 | locus YKR026C, strain gcn3, active compounds read low 1 | locus YKR091W, strain srl3, active compounds read low 0.964 | locus YLL001W, strain dnm1, active compounds read low 0.987 | locus YLL026W, active compounds read low 0.992 | locus YLL041C, strain sdh2, active compounds read low 0.979 | locus YLR027C, strain aat2, active compounds read low 0.987 | locus YLR039C, strain RIC1, active compounds read low 1.07 | locus YLR058C, strain SHM2, active compounds read low 1.04 | locus YLR102C, strain apc9, active compounds read low 1.02 | locus YLR221C, strain rsa3, active compounds read low 1.02 | locus YLR258W, strain gsy2, active compounds read low 0.992 | locus YLR262C, strain YPT6 (second series), active compounds read low 1 | locus YLR268W, strain sec22, active compounds read low 1.03 | locus YLR320W, strain mms22, active compounds read low 1.02 | locus YLR342W, strain FKS1, active compounds read low 0.979 | locus YLR357W, strain rsc2, active compounds read low 0.964 | locus YLR370C, strain arc18, active compounds read low 0.979 | locus YLR371W, strain rom2, active compounds read low 1.01 | locus YLR384C, strain iki3, active compounds read low 0.991 | locus YLR418C, strain cdc73, active compounds read low 1.03 | locus YML016C, strain PPZ1, active compounds read low 1.03 | locus YML032C, strain rad52, active compounds read low 0.996 | locus YML120C, strain ndi1, active compounds read low 0.979 | locus YML124C, strain tub3, active compounds read low 1.02 | locus YMR058W, strain fet3, active compounds read low 0.974 | locus YMR078C, strain ctf18, active compounds read low 1.02 | locus YMR125W, strain sto1, active compounds read low 0.976 | locus YMR129W, active compounds read low 0.991 | locus YMR205C, strain PFK2, active compounds read low 0.995 | locus YMR223W, strain ubp8, active compounds read low 0.999 | locus YMR231W, strain pep5, active compounds read low 0.98 | locus YMR307W, strain GAS1, active compounds read low 1.07 | locus YNL067W, strain RPL9B, active compounds read low 1.02 | locus YNL071W, strain lat1, active compounds read low 0.999 | locus YNL153C, strain GIM3, active compounds read low 1.02 | locus YNL209W, strain ssb2, active compounds read low 0.976 | locus YNL233W, strain BNI4, active compounds read low 1.01 | locus YNL248C, strain rpa49, active compounds read low 0.962 | locus YNL250W, strain rad50, active compounds read low 1.03 | locus YNL271C, strain bni1, active compounds read low 1.02 | locus YNL298W, strain CLA4, active compounds read low 0.999 | locus YNL307C, strain MCK1, active compounds read low 1.03 | locus YNL322C, strain KRE1 (second series), active compounds read low 0.971 | locus YNL322C, strain KRE1, active compounds read low 1.02 | locus YNR049C, strain mso1, active compounds read low 0.954 | locus YNR052C, strain pop2, active compounds read low 1.02 | locus YOL006C, strain TOP1, active compounds read low 1.06 | locus YOL012C, strain htz1 1.05 | locus YOL147C, strain pex11, active compounds read low 1.01 | locus YOR001W, strain rrp6, active compounds read low 1.02 | locus YOR061W, strain CKA2, active compounds read low 1.04 | locus YOR069W, strain VPS5, active compounds read low 1.01 | locus YOR070C, strain gyp1, active compounds read low 0.994 | locus YOR080W, strain dia2, active compounds read low 0.968 | locus YOR083W, strain WHI5, active compounds read low 0.952 | locus YOR106W, strain vam3, active compounds read low 0.969 | locus YOR136W, strain idh2, active compounds read low 1.03 | locus YOR144C, strain elg1, active compounds read low 1.02 | locus YOR184W, strain ser1, active compounds read low 1.04 | locus YOR265W, strain rbl2, active compounds read low 0.994 | locus YOR270C, strain vph1, active compounds read low 0.957 | locus YOR290C, strain snf2, active compounds read low 0.964 | locus YOR316C, strain cot1, active compounds read low 1.02 | locus YPL051W, strain arl3, active compounds read low 0.982 | locus YPL078C, strain atp4, active compounds read low 0.966 | locus YPL106C, strain sse1, active compounds read low 0.977 | locus YPL240C, strain hsp82, active compounds read low 0.986 | locus YPR119W, strain clb2, active compounds read low 1.01 | locus YPR141C, strain kar3, active compounds read low 1.02 | locus YPR163C, strain tif3, active compounds read low 1.03 | locus YPR167C, strain met16, active compounds read low 1.04 | strain wtn01, active compounds read low 1.02
